The text below walks through data of PubChem BioAssay (NCI).

The panel holds about 83,000 compounds, 20% with a hit somewhere; the sample as a whole holds those more often.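 Each cell line was grown in a 96-well plate and treated with one concentration of compound for 48 hours. Values below 10 were considered active.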 Values without a mark were called inactive. Active and inactive are the calls of the source.

Test in all cases: NCI-60 one-dose screen, 48 h (100 = growth as untreated, 0 = no growth, -100 = all killed)
Details in all cases: 10 µM unless noted

Assay [1] deals with HCT-15 colon.
Assay [2] deals with HT29 colon.
Assay [3] deals with SNB-75 CNS.
For assay [4], the system named is SNB-19 CNS.
For assay [5], the system named is U251 CNS.
Assay [6] has as its system PC-3 prostate.
In assay [7] the test system is SK-MEL-5 melanoma.
The subject of assay [8] is UACC-62 melanoma.
For assay [9], the system named is LOX IMVI melanoma.
The subject of assay [10] is SK-MEL-28 melanoma.
Assay [11] deals with SK-MEL-2 melanoma.
Assay [12] deals with EKVX NSCLC.
For assay [13], the system named is SN12C renal.
Assay [14] deals with UO-31 renal.
Assay [15] has as its system TK-10 renal.
Assay [16] has as its system ACHN renal.
For assay [17], the system named is CAKI-1 renal.
The test system of assay [18] is A498 renal.
Assay [19] deals with CCRF-CEM leukemia.
For assay [20], the system named is MOLT-4 leukemia.

`COc1ccc(-c2nc3c(c(-c4ccccc4)nn3-c3ccccc3)c(-c3ccc(N4CCN(C)CC4)cc3)c2C#N)cc1`: the growth is 56.2% in assay [1]; 80.5% in assay [2]; 106% in assay [3]; 95.2% in [4]; 77.4% in assay [5]; 94.3% in assay [6]. The growth is 97.8% in assay [7]; 100% in assay [8]; 69.2% in assay [9]; 97.5% in assay [10]; 106% in assay [11]; 104% in [12]. Besides, the growth in assay [13] was 93.7%; in [14] it was 76.2%; in [15] it was 99%; in assay [16], 95.3%; in [17], 90%; in assay [18], 99.6%. The results for the growth in [19] and in assay [20] were 85.3% and 69.4%, respectively.

Regarding `N#Cc1cccc(NC(=O)c2oc3ccccc3c2-c2cnn(-c3ccccc3)c2)c1`, the growth is 74.1% [50 µM] in assay [1]; 85.5% [50 µM] in assay [2]; 86.3% [50 µM] in assay [3]; 84.2% [50 µM] in [4]; 85.3% [50 µM] in assay [5]; -9.05% [50 µM] (active) in assay [6]. Further, the growth in assay [7] was 67.7% [50 µM]; in assay [8], 75% [50 µM]; in assay [9], 77.9% [50 µM]; in [10], 91.9% [50 µM]; in assay [11], 88.1% [50 µM]; in assay [12], 76.5% [50 µM]. Further, the growth in assay [13] was 78.3% [50 µM]; in assay [14] it was 59% [50 µM]; in assay [15], 88.2% [50 µM]; in assay [16], 80.6% [50 µM]; in assay [17] it was 63.2% [50 µM]; in [18], 89.5% [50 µM]. For the same molecule, the growth was -21.3% [50 µM] (active) in assay [19] and -5.03% [50 µM] (active) in [20].

As to `COc1ccc(CC(C#N)c2cc3ccccc3[nH]2)cc1` (stereo not given), the growth in [1] was 91.5%; in [2], 96.5%; in assay [3], 78.2%; in assay [4] it was 92.8%; in assay [5], 89.3%; in assay [6], 75.6%. For the same molecule, the growth is 91.6% in [7]; 75% in assay [8]; 92% in [9]; 95% in [10]; 113% in assay [11]; 95.9% in assay [12]. The growth was 92.7% in assay [13]; 61.5% in assay [14]; 118% in assay [15]; 93.9% in [16]; 72.6% in assay [17]; 84.2% in [18]. For the same molecule, the growth in assay [19] is -27.2% (active); in [20], 98.1%.

Consider `O=c1oc2c(cnc3ccccc32)cc1-c1ccsc1`, for which the growth is 107% in assay [1]; 113% in [2]; 89% in assay [3]; 94.6% in [4]; 93.3% in [5]; 90.5% in assay [6]. The growth in assay [7] is 96.8%; in [8], 94.8%; in assay [9], 99.3%; in assay [10] it was 106%; in [11], 106%; in assay [12], 95%. Further, the growth was 95.1% in assay [13]; 79.3% in assay [14]; 123% in assay [15]; 93.9% in [16]; 84.5% in assay [17]; 107% in assay [18]. In addition, the growth in [19] is 94.6%; in assay [20], 96%.

As for `O=C1/C(=C/c2ccc(Cl)cc2)COc2ccc(O)cc21`, the growth in assay [1] is 29.3%; in assay [2], 15.3%; in assay [3], 84.5%; in [4], 82.1%; in assay [5] it was 44.9%; in [6], 69.8%. Also, the growth in [7] was 96.8%; in assay [8] it was 78.1%; in assay [9] it was -42.6% (active); in assay [10], 96.8%; in assay [11], 101%; in [12], 95.5%. Also, the growth was 69% in assay [13]; 53.1% in [14]; 100% in assay [15]; 80% in [16]; 70.8% in assay [17]; 100% in assay [18]. For the same molecule, the growth was -5.84% (active) in assay [19] and 14.8% in [20].

With `N#Cc1c(NC(=O)c2ccccc2)sc2c1CCC(=O)C2`, the growth is -3.43% (active) in assay [1]; 14.1% in [2]; -6.39% (active) in assay [3]; 19.1% in assay [4]; 13.4% in [5]; 12% in assay [6]. Also, the growth in [7] was -75.8% (active); in [8], 1.83% (active); in assay [9] it was 6.26% (active); in [10] it was 17.5%; in [11], 13.6%; in [12], 21.7%. Further, the growth was 11.6% in assay [13]; -16.4% (active) in [14]; 39.5% in assay [15]; 5.88% (active) in [16]; -27.3% (active) in assay [17]; 78.3% in [18]. In addition, the growth was 7.52% (active) in assay [19] and 8.12% (active) in assay [20].

As for `Cc1cc2c(O)c(-c3cc(Cl)ccc3Cl)c3sc(=O)oc3c2cc1C`, the growth in [1] is 74.5%; in assay [2], 103%; in [3], 61.2%; in assay [4] it was 77.6%; in [5] it was 45.4%; in assay [6], 29.2%. Moreover, the growth in assay [7] was 42.5%; in assay [8], 52.2%; in assay [9] it was 78.4%; in [10], 81%; in assay [11] it was 74%; in assay [12], 94.6%. For the same molecule, the growth in assay [13] is 66.9%; in assay [14] it was 85.3%; in assay [15] it was 113%; in assay [16], 79.8%; in assay [17], 53.9%; in assay [18] it was 30.1%. Besides, the figures for the growth in [19] and in assay [20] were 53.8% and 40.6%, respectively.

As for `CCN1CCN(Cc2cn(CC(=O)Nc3ccc4c(ccn4Cc4ccccc4)c3)nn2)CC1`, the growth was 109% in [1]; 102% in [2]; 86.8% in assay [3]; 98.4% in assay [4]; 96.6% in [5]; 96.4% in assay [6]. The growth is 99.9% in assay [7]; 95% in assay [8]; 103% in assay [9]; 105% in [10]; 106% in assay [11]; 106% in assay [12]. Besides, the growth in assay [13] is 104%; in assay [14] it was 81.3%; in assay [15] it was 99.2%; in [16], 102%; in assay [17] it was 86.7%; in assay [18], 108%. Further, the figures for the growth in assay [19] and in assay [20] were 7.79% (active) and 101%, respectively.
